Data published in PubChem BioAssay AID1159580 (chemical genetic matrix, 2015).
The whole screen tested about 5,500 compounds, of which about 2,000 (36%) were called active. Not shown: some 18% with an inconclusive outcome. Rule as the data show it: active = normalized growth mostly below about 0.91 (no sharp cut-off); inconclusive = no clear call, values can overlap the other calls; inactive = mostly above about 0.92. The list shows a part of the results.

Test: chemical genetic growth profiling, strain panel (AID 1159580);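 also: tested at 20 µM; growth read once vehicle control cultures reached saturation at 30 °C; 1 = growth at the plate median or of vehicle wells; lower values mean less growth of the strain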
Details: S. cerevisiae deletion strains, growth OD

Measured: normalized growth

FC(F)(F)c1ccccc1-n1ccnc1
inactive: locus YAL021C, strain ccr4, stronger effect = lower value 0.971 | locus YAL026C, strain drs2, stronger effect = lower value 1.02 | locus YAL030W, strain snc1, stronger effect = lower value 1.01 | locus YAL040C, strain CLN3, stronger effect = lower value 1.01 | locus YBL061C, strain skt5, stronger effect = lower value 1.01 | locus YBR009C, strain hhf1, stronger effect = lower value 1.08 | locus YBR023C, strain chs3, stronger effect = lower value 1 | locus YBR171W, strain sec66, stronger effect = lower value 0.966 | locus YBR231C, strain swc5, stronger effect = lower value 1 | locus YBR279W, strain paf1, stronger effect = lower value 1 | locus YCL011C, strain gbp2, stronger effect = lower value 0.998 | locus YCL016C, strain dcc1, stronger effect = lower value 1.01 | locus YCL061C, strain MRC1 (second series), stronger effect = lower value 1 | locus YCL061C, strain MRC1, stronger effect = lower value 1 | locus YCL069W, strain vba3, stronger effect = lower value 0.999 | locus YCR088W, strain abp1, stronger effect = lower value 0.986 | locus YDL005C, strain med2, stronger effect = lower value 0.992 | locus YDL040C, strain nat1, stronger effect = lower value 1 | locus YDR001C, strain nth1, stronger effect = lower value 0.988 | locus YDR069C, strain doa4, stronger effect = lower value 0.999 | locus YDR137W, strain rgp1, stronger effect = lower value 0.949 | locus YDR159W, strain sac3, stronger effect = lower value 1.04 | locus YDR195W, strain ref2 1.03 | locus YDR297W, strain sur2, stronger effect = lower value 0.995 | locus YDR334W, strain swr1, stronger effect = lower value 0.963 | locus YDR335W, strain msn5, stronger effect = lower value 0.988 | locus YDR363W, strain ESC2, stronger effect = lower value 1.02 | locus YDR392W, strain spt3, stronger effect = lower value 0.993 | locus YEL003W, strain gim4, stronger effect = lower value 0.987 | locus YEL037C, strain rad23, stronger effect = lower value 1 | locus YEL061C, strain CIN8 (second series), stronger effect = lower value 0.995 | locus YER002W, strain NOP16, stronger effect = lower value 0.991 | locus YER015W, strain faa2, stronger effect = lower value 1 | locus YER016W, strain bim1, stronger effect = lower value 1.01 | locus YER111C, strain swi4, stronger effect = lower value 0.999 | locus YER155C, strain BEM2 (second series), stronger effect = lower value 1.04 | locus YFR010W, strain ubp6, stronger effect = lower value 1 | locus YGL167C, strain pmr1, stronger effect = lower value 1.01 | locus YGL173C, strain kem1, stronger effect = lower value 1.01 | locus YGL227W, strain vid30, stronger effect = lower value 1.02 | locus YGL240W, strain doc1, stronger effect = lower value 1.06 | locus YGL253W, strain hxk2, stronger effect = lower value 1 | locus YHR013C, strain ard1, stronger effect = lower value 0.998 | locus YHR027C, strain rpn1, stronger effect = lower value 0.99 | locus YHR030C, strain SLT2, stronger effect = lower value 0.993 | locus YHR079C, strain IRE1, stronger effect = lower value 1.01 | locus YHR142W, strain chs7, stronger effect = lower value 0.935 | locus YJL092W, strain hpr5, stronger effect = lower value 0.975 | locus YJL095W, strain BCK1 (second series), stronger effect = lower value 0.994 | locus YJL095W, strain BCK1, stronger effect = lower value 1 | locus YJL115W, strain asf1, stronger effect = lower value 0.983 | locus YJL129C, strain trk1, stronger effect = lower value 0.974 | locus YJL154C, strain vps35, stronger effect = lower value 1 | locus YJL164C, strain tpk1, stronger effect = lower value 0.978 | locus YJL166W, strain qcr8, stronger effect = lower value 1.01 | locus YJL187C, strain SWE1, stronger effect = lower value 1 | locus YJR066W, strain TOR1, stronger effect = lower value 0.936 | locus YKL160W, strain elf1, stronger effect = lower value 0.971 | locus YKR026C, strain gcn3, stronger effect = lower value 0.993 | locus YKR091W, strain srl3, stronger effect = lower value 1 | locus YLL001W, strain dnm1, stronger effect = lower value 1 | locus YLL026W, stronger effect = lower value 1 | locus YLL041C, strain sdh2, stronger effect = lower value 0.994 | locus YLR027C, strain aat2, stronger effect = lower value 0.99 | locus YLR113W, strain HOG1, stronger effect = lower value 1.05 | locus YLR221C, strain rsa3, stronger effect = lower value 0.985 | locus YLR258W, strain gsy2, stronger effect = lower value 1.03 | locus YLR262C, strain YPT6 (second series), stronger effect = lower value 0.923 | locus YLR320W, strain mms22, stronger effect = lower value 1 | locus YLR342W, strain FKS1, stronger effect = lower value 1 | locus YLR357W, strain rsc2, stronger effect = lower value 1.02 | locus YLR370C, strain arc18, stronger effect = lower value 1 | locus YLR384C, strain iki3, stronger effect = lower value 0.995 | locus YML120C, strain ndi1, stronger effect = lower value 0.979 | locus YMR058W, strain fet3, stronger effect = lower value 0.98 | locus YMR125W, strain sto1, stronger effect = lower value 1.02 | locus YMR129W, stronger effect = lower value 0.992 | locus YMR205C, strain PFK2, stronger effect = lower value 1.09 | locus YMR231W, strain pep5, stronger effect = lower value 1.02 | locus YMR307W, strain GAS1, stronger effect = lower value 1.02 | locus YNL071W, strain lat1, stronger effect = lower value 0.992 | locus YNL175C, strain NOP13, stronger effect = lower value 0.976 | locus YNL183C, strain NPR1, stronger effect = lower value 0.925 | locus YNL197C, strain WHI3, stronger effect = lower value 0.977 | locus YNL209W, strain ssb2, stronger effect = lower value 1 | locus YNL224C, strain SQS1, stronger effect = lower value 0.995 | locus YNL248C, strain rpa49, stronger effect = lower value 0.936 | locus YNL322C, strain KRE1 (second series), stronger effect = lower value 1.01 | locus YNL322C, strain KRE1, stronger effect = lower value 0.996 | locus YNR049C, strain mso1, stronger effect = lower value 0.995 | locus YOR001W, strain rrp6, stronger effect = lower value 0.949 | locus YOR070C, strain gyp1, stronger effect = lower value 1 | locus YOR080W, strain dia2, stronger effect = lower value 1 | locus YOR083W, strain WHI5 (second series), stronger effect = lower value 0.948 | locus YOR083W, strain WHI5, stronger effect = lower value 0.944 | locus YOR106W, strain vam3, stronger effect = lower value 0.951 | locus YOR231W, strain MKK1, stronger effect = lower value 0.981 | locus YOR265W, strain rbl2, stronger effect = lower value 0.991 | locus YOR270C, strain vph1, stronger effect = lower value 0.946 | locus YOR290C, strain snf2, stronger effect = lower value 0.939 | locus YPL051W, strain arl3, stronger effect = lower value 0.98 | locus YPL078C, strain atp4, stronger effect = lower value 0.931 | locus YPL106C, strain sse1, stronger effect = lower value 1.02 | locus YPL240C, strain hsp82, stronger effect = lower value 0.975 | locus YPL241C, strain CIN2, stronger effect = lower value 0.998 | locus YPL256C, strain CLN2, stronger effect = lower value 1.03
